# Measured values from the supplement of paper PMC10849652.
# Of roughly 8,800 targets only a part is listed; those with a hit were picked by preference. About 0.5% of all pairs of compound and target were hits.
# What was measured:
# Assay in all cases: log2 fold change, soluble protein after heating vs DMSO (PISA); higher = thermal stabilisation; K562 lysate, 10 uM; active = over 0.2 and 3.5 SD of the protein, either way, in both replicates (recomputed)
# alvocidib = compound: CN1CC[C@H](c2c(O)cc(O)c3c(=O)cc(-c4ccccc4Cl)oc23)[C@H](O)C1 [alvocidib]
# Summary of the method: (§1)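 A 30 min treatment with 10 μM compound was applied to crude K562 extract at 1 mg/mL protein in PBS pH 7.4 with 1 mM MgCl2. Heating for 3 min spanned 48°C-58°C, after which aliquots were pooled, adjusted to 0.5% NP-40 at 4°C and spun at 21,000xg for 90 min. TMTpro 16plex LC-MS/MS of the supernatant, with channel sums equalised, gave values recorded as log-two fold change in thermal stability against solvent controls, from duplicates.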
# Tubastatin A = compound: CN1CCc2c(c3ccccc3n2Cc2ccc(C(=O)NO)cc2)C1 [Tubastatin A]
# Summary of the method: as §1
# [1] = compound: CNC(=O)C1=CC=CC=C1NC2=NC(=NC=C2Cl)NC3=C(C=C(C=C3)N4CCOCC4)OC
# Summary of the method: as §1
# defactinib = compound: CNC(=O)c1ccc(Nc2ncc(C(F)(F)F)c(NCc3nccnc3N(C)S(C)(=O)=O)n2)cc1 [defactinib]
# Summary of the method: as §1
# [2] = compound: CNc1nc(-c2ccc3c(N)n[nH]c3c2)cc(N2C[C@@H](C(=O)NC3CCCCC3)CC[C@H]2C)n1
# Summary of the method: as §1
# encorafenib = compound: COC(=O)N[C@@H](C)CNc1nccc(-c2cn(C(C)C)nc2-c2cc(Cl)cc(NS(C)(=O)=O)c2F)n1 [encorafenib]
# Summary of the method: as §1
# [3] = compound: COC(=O)[C@H](CCSC)NC(=O)C1=C(C=C(C=C1)NC[C@H](CS)N)C2=CC=CC=C2
# Summary of the method: as §1
# alisertib = compound: COc1cc(Nc2ncc3c(n2)-c2ccc(Cl)cc2C(c2c(F)cccc2OC)=NC3)ccc1C(=O)O [alisertib]
# Summary of the method: as §1
# [4] = compound: COc1cc2nc(-c3cc(F)ccc3O)nc(N[C@@H]3CNC[C@H]3C(C)(C)O)c2cc1OC
# Summary of the method: as §1
# gefitinib = compound: COc1cc2ncnc(Nc3ccc(F)c(Cl)c3)c2cc1OCCCN1CCOCC1 [gefitinib]
# Summary of the method: as §1
# lapatinib = compound: CS(=O)(=O)CCNCc1ccc(-c2ccc3ncnc(Nc4ccc(OCc5cccc(F)c5)c(Cl)c4)c3c2)o1 [lapatinib]
# Summary of the method: as §1
# crizotinib = compound: C[C@@H](Oc1cc(-c2cnn(C3CCNCC3)c2)cnc1N)c1c(Cl)ccc(F)c1Cl [crizotinib]
# Summary of the method: as §1
# [5] = compound: C[C@H](C1=CC=C(C=C1)C(=O)NC2=C3C=CNC3=NC=C2)N
# Summary of the method: as §1
# duvelisib = compound: C[C@H](Nc1ncnc2nc[nH]c12)c1cc2cccc(Cl)c2c(=O)n1-c1ccccc1 [duvelisib]
# Summary of the method: as §1
# gandotinib = compound: Cc1cc(Nc2cc(CN3CCOCC3)c3nc(C)c(Cc4ccc(Cl)cc4F)n3n2)n[nH]1 [gandotinib]
# Summary of the method: as §1
# tozasertib = compound: Cc1cc(Nc2cc(N3CCN(C)CC3)nc(Sc3ccc(NC(=O)C4CC4)cc3)n2)n[nH]1 [tozasertib]
# Summary of the method: as §1
# doramapimod = compound: Cc1ccc(-n2nc(C(C)(C)C)cc2NC(=O)Nc2ccc(OCCN3CCOCC3)c3ccccc23)cc1 [doramapimod]
# Summary of the method: as §1
# bafetinib = compound: Cc1ccc(NC(=O)c2ccc(CN3CC[C@H](N(C)C)C3)c(C(F)(F)F)c2)cc1Nc1nccc(-c2cncnc2)n1 [bafetinib]
# Summary of the method: as §1
# [6] = compound: Cc1cccc(CC(=O)N2CCc3c2ccc(-c2cn(C)c4ncnc(N)c24)c3F)n1
# Summary of the method: as §1
# pictilisib = compound: CS(=O)(=O)N1CCN(Cc2cc3nc(-c4cccc5[nH]ncc45)nc(N4CCOCC4)c3s2)CC1 [pictilisib]
# Summary of the method: as §1
# Chain of UniProt Q8TE73 (Q8TE73 whole entry, looked up): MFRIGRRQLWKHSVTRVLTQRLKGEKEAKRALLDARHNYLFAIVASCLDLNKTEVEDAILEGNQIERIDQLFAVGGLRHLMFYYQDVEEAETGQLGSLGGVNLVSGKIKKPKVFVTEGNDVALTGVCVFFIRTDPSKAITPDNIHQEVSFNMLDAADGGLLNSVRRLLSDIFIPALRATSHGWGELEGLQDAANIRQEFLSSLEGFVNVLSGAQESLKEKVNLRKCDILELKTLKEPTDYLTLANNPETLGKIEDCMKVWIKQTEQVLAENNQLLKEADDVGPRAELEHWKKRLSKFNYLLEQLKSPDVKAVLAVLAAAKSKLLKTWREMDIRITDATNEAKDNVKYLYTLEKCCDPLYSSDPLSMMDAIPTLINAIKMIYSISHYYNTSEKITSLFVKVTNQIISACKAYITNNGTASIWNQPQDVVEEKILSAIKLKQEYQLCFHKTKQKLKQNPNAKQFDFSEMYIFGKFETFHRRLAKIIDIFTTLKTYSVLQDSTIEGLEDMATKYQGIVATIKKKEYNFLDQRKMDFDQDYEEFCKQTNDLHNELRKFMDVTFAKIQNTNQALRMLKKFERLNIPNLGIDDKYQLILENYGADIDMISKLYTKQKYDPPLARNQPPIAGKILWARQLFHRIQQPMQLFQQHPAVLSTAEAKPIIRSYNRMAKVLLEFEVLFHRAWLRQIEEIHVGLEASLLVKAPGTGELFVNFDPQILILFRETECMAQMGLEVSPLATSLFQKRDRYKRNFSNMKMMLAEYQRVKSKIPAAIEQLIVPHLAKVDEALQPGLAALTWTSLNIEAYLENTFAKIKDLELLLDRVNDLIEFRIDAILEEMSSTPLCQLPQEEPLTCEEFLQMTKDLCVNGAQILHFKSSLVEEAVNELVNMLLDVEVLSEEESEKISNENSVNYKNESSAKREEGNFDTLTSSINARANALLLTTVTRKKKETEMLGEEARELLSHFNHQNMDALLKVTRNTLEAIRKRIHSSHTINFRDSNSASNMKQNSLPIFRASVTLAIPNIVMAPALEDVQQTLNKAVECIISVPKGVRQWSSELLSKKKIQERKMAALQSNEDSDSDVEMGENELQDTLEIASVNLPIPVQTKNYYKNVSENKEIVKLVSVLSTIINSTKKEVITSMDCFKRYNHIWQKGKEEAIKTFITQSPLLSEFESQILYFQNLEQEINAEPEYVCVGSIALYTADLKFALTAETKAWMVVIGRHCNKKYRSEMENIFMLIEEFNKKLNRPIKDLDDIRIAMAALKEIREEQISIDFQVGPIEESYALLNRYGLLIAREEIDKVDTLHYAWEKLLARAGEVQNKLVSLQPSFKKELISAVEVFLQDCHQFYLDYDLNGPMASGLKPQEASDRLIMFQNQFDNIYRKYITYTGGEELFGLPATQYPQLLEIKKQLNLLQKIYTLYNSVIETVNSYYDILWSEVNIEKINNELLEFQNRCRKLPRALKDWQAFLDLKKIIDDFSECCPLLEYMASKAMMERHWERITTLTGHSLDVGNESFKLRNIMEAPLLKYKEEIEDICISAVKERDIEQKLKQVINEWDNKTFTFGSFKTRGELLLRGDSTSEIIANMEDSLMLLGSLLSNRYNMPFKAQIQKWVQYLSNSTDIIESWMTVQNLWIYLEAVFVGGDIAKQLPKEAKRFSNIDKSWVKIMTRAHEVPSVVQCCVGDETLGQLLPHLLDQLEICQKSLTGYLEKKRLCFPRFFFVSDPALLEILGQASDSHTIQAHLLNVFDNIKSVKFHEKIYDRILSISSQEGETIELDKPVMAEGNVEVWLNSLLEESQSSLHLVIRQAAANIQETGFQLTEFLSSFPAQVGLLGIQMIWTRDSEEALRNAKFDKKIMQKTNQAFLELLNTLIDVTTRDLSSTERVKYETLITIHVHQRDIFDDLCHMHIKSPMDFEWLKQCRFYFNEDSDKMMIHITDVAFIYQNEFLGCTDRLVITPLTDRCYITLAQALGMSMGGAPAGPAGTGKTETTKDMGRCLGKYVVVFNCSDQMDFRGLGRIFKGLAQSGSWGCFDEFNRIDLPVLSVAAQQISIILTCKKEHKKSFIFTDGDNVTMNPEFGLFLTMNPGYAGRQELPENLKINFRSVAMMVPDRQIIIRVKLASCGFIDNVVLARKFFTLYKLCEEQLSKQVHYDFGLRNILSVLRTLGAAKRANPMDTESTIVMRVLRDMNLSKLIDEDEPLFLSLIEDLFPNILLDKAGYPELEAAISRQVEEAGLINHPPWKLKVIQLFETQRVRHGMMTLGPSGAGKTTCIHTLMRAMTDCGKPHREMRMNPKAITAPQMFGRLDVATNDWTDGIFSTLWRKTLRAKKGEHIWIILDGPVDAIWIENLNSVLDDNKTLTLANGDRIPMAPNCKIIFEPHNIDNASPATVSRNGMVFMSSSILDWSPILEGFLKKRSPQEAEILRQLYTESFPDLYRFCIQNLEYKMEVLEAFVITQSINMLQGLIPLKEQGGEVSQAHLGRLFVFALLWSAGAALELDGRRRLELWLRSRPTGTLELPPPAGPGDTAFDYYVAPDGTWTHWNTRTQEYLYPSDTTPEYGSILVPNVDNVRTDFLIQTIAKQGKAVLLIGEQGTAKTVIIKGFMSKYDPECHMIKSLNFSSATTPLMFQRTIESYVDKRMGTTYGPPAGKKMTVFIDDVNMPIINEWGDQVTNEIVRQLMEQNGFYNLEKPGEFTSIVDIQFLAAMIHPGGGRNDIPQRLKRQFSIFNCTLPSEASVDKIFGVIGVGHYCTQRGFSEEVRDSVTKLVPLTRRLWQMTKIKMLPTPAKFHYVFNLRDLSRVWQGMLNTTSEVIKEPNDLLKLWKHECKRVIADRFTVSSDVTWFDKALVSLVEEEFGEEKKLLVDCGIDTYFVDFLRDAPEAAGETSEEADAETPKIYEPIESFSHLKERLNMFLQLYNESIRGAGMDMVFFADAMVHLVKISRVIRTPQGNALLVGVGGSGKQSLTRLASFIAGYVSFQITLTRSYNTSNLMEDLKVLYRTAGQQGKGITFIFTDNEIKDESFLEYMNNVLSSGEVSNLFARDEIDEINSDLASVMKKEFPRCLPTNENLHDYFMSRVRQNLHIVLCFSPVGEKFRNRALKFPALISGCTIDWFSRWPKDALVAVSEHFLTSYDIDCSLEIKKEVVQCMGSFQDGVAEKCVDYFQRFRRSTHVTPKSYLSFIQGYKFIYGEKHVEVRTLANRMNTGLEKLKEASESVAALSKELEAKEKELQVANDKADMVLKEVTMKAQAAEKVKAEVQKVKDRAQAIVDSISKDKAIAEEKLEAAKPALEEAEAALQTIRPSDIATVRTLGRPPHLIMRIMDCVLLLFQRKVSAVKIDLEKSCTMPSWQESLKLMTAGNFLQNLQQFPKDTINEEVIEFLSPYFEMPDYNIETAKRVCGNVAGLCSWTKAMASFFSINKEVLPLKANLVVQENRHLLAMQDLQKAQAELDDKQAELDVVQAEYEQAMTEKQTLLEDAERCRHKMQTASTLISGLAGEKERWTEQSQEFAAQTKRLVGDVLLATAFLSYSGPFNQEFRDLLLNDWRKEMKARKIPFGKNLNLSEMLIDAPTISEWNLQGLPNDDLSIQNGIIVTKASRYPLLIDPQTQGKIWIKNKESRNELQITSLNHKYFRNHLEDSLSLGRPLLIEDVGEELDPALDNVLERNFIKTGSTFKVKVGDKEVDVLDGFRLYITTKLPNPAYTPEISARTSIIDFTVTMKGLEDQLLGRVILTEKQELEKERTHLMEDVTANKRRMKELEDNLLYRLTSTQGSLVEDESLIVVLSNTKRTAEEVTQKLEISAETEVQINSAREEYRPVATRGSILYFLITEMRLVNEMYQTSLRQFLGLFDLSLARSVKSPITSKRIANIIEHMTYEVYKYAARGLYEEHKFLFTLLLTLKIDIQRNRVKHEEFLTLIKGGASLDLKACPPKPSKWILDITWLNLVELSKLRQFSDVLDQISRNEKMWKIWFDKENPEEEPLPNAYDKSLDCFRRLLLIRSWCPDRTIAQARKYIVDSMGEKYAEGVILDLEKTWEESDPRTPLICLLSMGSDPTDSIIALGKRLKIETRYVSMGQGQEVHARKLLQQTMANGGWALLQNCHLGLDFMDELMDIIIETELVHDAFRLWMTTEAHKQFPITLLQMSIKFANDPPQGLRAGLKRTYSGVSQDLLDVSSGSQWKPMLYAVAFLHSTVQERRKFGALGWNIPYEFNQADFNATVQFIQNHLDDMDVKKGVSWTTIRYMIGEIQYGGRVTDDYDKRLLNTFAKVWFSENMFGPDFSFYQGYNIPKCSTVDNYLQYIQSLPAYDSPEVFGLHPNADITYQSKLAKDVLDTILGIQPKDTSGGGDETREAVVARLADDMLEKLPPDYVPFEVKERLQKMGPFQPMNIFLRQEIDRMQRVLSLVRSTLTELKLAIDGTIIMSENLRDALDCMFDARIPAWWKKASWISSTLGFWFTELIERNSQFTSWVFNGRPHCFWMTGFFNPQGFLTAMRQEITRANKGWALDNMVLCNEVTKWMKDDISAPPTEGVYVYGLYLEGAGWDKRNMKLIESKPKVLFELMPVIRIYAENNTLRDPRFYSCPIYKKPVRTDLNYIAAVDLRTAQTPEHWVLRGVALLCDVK
# Chain of UniProt O15247 (O15247 whole entry, looked up): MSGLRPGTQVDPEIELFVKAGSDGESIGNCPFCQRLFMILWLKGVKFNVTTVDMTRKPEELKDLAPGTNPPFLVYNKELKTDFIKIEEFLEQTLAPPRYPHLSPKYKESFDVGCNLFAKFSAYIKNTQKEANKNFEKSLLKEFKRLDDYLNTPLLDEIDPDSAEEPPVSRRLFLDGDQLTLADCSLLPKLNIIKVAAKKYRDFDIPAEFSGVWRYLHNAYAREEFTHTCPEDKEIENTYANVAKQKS
# Chain of UniProt P67870 (P67870 whole entry, looked up): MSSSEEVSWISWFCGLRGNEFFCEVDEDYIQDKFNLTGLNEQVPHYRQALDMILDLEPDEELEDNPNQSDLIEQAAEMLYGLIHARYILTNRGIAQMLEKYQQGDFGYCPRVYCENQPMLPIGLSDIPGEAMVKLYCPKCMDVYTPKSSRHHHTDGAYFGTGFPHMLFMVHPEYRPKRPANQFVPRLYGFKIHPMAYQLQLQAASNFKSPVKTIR
Target,log2 fold change (alvocidib),log2 fold change (Tubastatin A),log2 fold change [1],log2 fold change (defactinib),log2 fold change [2],log2 fold change (encorafenib),log2 fold change [3],log2 fold change (alisertib),log2 fold change [4],log2 fold change (gefitinib),log2 fold change (lapatinib),log2 fold change (crizotinib),log2 fold change [5],log2 fold change (duvelisib),log2 fold change (gandotinib),log2 fold change (tozasertib),log2 fold change (doramapimod),log2 fold change (bafetinib),log2 fold change [6],log2 fold change (pictilisib)
CLIP1 isoform 1 (UniProt P30622),-0.005 (inactive),0.038 (inactive),0.014 (inactive),-0.006 (inactive),-0.008 (inactive),0.003 (inactive),-0.03 (inactive),-0.016 (inactive),0.014 (inactive),0.001 (inactive),0.006 (inactive),0.023 (inactive),-0.023 (inactive),0.004 (inactive),0.036 (inactive),0.001 (inactive),0.011 (inactive),-0.003 (inactive),-0.01 (inactive),
CLIC2 (UniProt O15247),0.002 (inactive),-0.002 (inactive),0.034 (inactive),0.03 (inactive),0.024 (inactive),-0.016 (inactive),0.018 (inactive),0.02 (inactive),-0.014 (inactive),-0.038 (inactive),-0.057 (inactive),-0.002 (inactive),-0.037 (inactive),-0.039 (inactive),-0.015 (inactive),-0.016 (inactive),-0.022 (inactive),-0.009 (inactive),0.005 (inactive),
CNK3/IPCEF1 isoform 2 (UniProt G9CGD6),-0.483 (inactive),-0.048 (inactive),-0.012 (inactive),-0.082 (inactive),-0.007 (inactive),0.041 (inactive),-0.062 (inactive),,,,,,-1.84 (active),0.129 (inactive),0.326 (inactive),0.105 (inactive),,,0.4 (inactive),
CSNK2B (UniProt P67870),-0.005 (inactive),-0.012 (inactive),0.324 (active),0.025 (inactive),0.053 (inactive),-0.026 (inactive),-0.006 (inactive),-0.054 (inactive),0.052 (inactive),-0.022 (inactive),-0.052 (inactive),-0.073 (inactive),0.027 (inactive),-0.053 (inactive),0.016 (inactive),0.004 (inactive),0.022 (inactive),0.064 (inactive),-0.05 (inactive),0.023 (inactive)
DNAH5 (UniProt Q8TE73),-0.189 (inactive),0.073 (inactive),-0.032 (inactive),-0.014 (inactive),-0.051 (inactive),,,-0.029 (inactive),-0.019 (inactive),0.052 (inactive),0.043 (inactive),,-0.422 (active),-0.051 (inactive),0.181 (inactive),,,-0.047 (inactive),0.175 (inactive),-0.005 (inactive)
DNA2 (UniProt P51530),-0.116 (inactive),-0.15 (inactive),-0.009 (inactive),-0.039 (inactive),-0.035 (inactive),0.123 (inactive),-0.098 (inactive),-0.007 (inactive),,0.036 (inactive),,-0.046 (inactive),0.052 (inactive),-0.02 (inactive),0.013 (inactive),-0.07 (inactive),0.051 (inactive),,-0.017 (inactive),
CLPTM1L (UniProt Q96KA5),0.001 (inactive),-0.064 (inactive),-0.131 (inactive),0.015 (inactive),-0.204 (inactive),0.021 (inactive),-0.029 (inactive),0.054 (inactive),-0.097 (inactive),0.011 (inactive),-0.095 (inactive),-0.021 (inactive),-0.092 (inactive),-0.049 (inactive),-0.233 (active),0.004 (inactive),-0.098 (inactive),-0.064 (inactive),0.137 (inactive),
CLASP1 (UniProt Q7Z460),-0.057 (inactive),-0.032 (inactive),-0.005 (inactive),-0.037 (inactive),-0.006 (inactive),0.058 (inactive),0.009 (inactive),0.036 (inactive),-0.001 (inactive),0.018 (inactive),0 (inactive),-0.051 (inactive),-0.09 (inactive),-0.003 (inactive),0.188 (inactive),0.004 (inactive),0.03 (inactive),-0.042 (inactive),0.185 (inactive),
DCTN1 isoform 4 (UniProt Q14203),0.3 (inactive),-0.254 (inactive),0.212 (inactive),-0.046 (inactive),0.105 (inactive),0.078 (inactive),-0.064 (inactive),0.107 (inactive),-0.05 (inactive),0.051 (inactive),-0.039 (inactive),-0.031 (inactive),0.054 (inactive),-0.032 (inactive),0.121 (inactive),0.173 (inactive),-0.103 (inactive),,-0.239 (inactive),
